For five compounds, potency estimated from few doses results are on record in PMC11062922 (Nature Chemical Biology, 2023).

Like-named read-outs stand apart in the source and are kept apart here.

Holding throughout (design): species or system human, MV4-11 + K-562 + COLO205 + SK-N-BE2 + OVCAR-8
For one assay, the system named is CDC42. The conditions noted are these: read-out: apparent Kd; compound concentrations:100 nM and 1000 nM (sheet 'Samples'); n = 1.
A further assay concerns CDK7. The settings on record: read-out: apparent Kd; compound concentrations:100 nM and 1000 nM (sheet 'Samples'); n = 1.
The test system of a further assay is ERCC2. The settings on record: read-out: apparent Kd; compound concentrations:100 nM and 1000 nM (sheet 'Samples'); n = 1.
Another assay deals with FER. The settings on record: read-out: apparent Kd; compound concentrations:100 nM and 1000 nM (sheet 'Samples'); n = 1.
The subject of another assay is GAK. The settings on record: read-out: apparent Kd; compound concentrations:100 nM and 1000 nM (sheet 'Samples'); n = 1.
The subject of a further assay is HSP90B1. The conditions noted are these: read-out: apparent Kd; compound concentrations:100 nM and 1000 nM (sheet 'Samples'); n = 1.
The subject of a further assay is TNK2. The conditions noted are these: read-out: apparent Kd; compound concentrations:100 nM and 1000 nM (sheet 'Samples'); n = 1.
In the next assay the test system is CAMK2B. The settings on record: read-out: apparent Kd; compound concentrations: 100 nM and 1000 nM (sheet 'Samples'), CATDS: 0.21240793687588; n = 1.
Another assay relates to CAMK2D. The settings on record: read-out: apparent Kd; compound concentrations: 100 nM and 1000 nM (sheet 'Samples'), CATDS: 0.22355141461127601; n = 1.
The test system of another assay is CAMK2G. The conditions noted are these: read-out: apparent Kd; compound concentrations: 100 nM and 1000 nM (sheet 'Samples'), CATDS: 0.16282933819825701; n = 1.
A further assay has as its system MAPK14. The settings on record: read-out: apparent Kd; compound concentrations: 100 nM and 1000 nM (sheet 'Samples'), CATDS: 0.12639229047772599; n = 1.
A further assay has as its system MAPK1. The settings on record: read-out: apparent Kd; compound concentrations: 100 nM and 1000 nM (sheet 'Samples'), CATDS: 0.13886491205571; n = 1.
The subject of another assay is MTHFD1. The settings on record: read-out: apparent Kd; compound concentrations: 100 nM and 1000 nM (sheet 'Samples'), CATDS: 0.112540621038884; n = 1.
The next assay concerns STK16. The conditions noted are these: read-out: apparent Kd; compound concentrations: 100 nM and 1000 nM (sheet 'Samples'), CATDS: 0.103320343146107; n = 1.
A further assay has as its system CAMKK2. The conditions noted are these: read-out: apparent Kd; compound concentrations: 100 nM and 1000 nM (sheet 'Samples'), CATDS: 0.352133758471873; n = 1.
The next assay concerns EGFR. The conditions noted are these: read-out: apparent Kd; compound concentrations: 100 nM and 1000 nM (sheet 'Samples'), CATDS: 0.86194262245046105; n = 1.
The subject of a further assay is CDC42BPA. The settings on record: read-out: apparent Kd; compound concentrations: 100 nM and 1000 nM (sheet 'Samples'), CATDS: 7.0311293069570804E-2; n = 1.
For the next assay, the system named is CDC42BPB. The conditions noted are these: read-out: apparent Kd; compound concentrations: 100 nM and 1000 nM (sheet 'Samples'), CATDS: 0.16933732506395899; n = 1.
For the next assay, the system named is CDC42BPG. The conditions noted are these: read-out: apparent Kd, compound concentrations: 100 nM and 1000 nM (sheet 'Samples'), n = 1.
For another assay, the system named is LATS1. The settings on record: read-out: apparent Kd; compound concentrations: 100 nM and 1000 nM (sheet 'Samples'), CATDS: 4.6540265787969097E-2; n = 1.
The subject of the next assay is PKN1. The conditions noted are these: read-out: apparent Kd; compound concentrations: 100 nM and 1000 nM (sheet 'Samples'), CATDS: 4.7667379026866498E-2; n = 1.
The subject of the next assay is PKN2. The settings on record: read-out: apparent Kd; compound concentrations: 100 nM and 1000 nM (sheet 'Samples'), CATDS: 4.4394319464929097E-2; n = 1.
For the next assay, the system named is PRKACA. The conditions noted are these: read-out: apparent Kd; compound concentrations: 100 nM and 1000 nM (sheet 'Samples'), CATDS: 0.118024991958308; n = 1.
The next assay concerns PRKACB. The settings on record: read-out: apparent Kd; compound concentrations: 100 nM and 1000 nM (sheet 'Samples'), CATDS: 8.0327411283578495E-2; n = 1.
The next assay has as its system PRKCA. The conditions noted are these: read-out: apparent Kd; compound concentrations: 100 nM and 1000 nM (sheet 'Samples'), CATDS: 4.1587552070859297E-2; n = 1.
Another assay relates to PRKCD. The settings on record: read-out: apparent Kd; compound concentrations: 100 nM and 1000 nM (sheet 'Samples'), CATDS: 4.48878810193531E-2; n = 1.
The subject of a further assay is PRKG1. The settings on record: read-out: apparent Kd; compound concentrations: 100 nM and 1000 nM (sheet 'Samples'), CATDS: 6.8591269035778196E-2; n = 1.
The subject of a further assay is PRKX. The conditions noted are these: read-out: apparent Kd; compound concentrations: 100 nM and 1000 nM (sheet 'Samples'), CATDS: 6.1188840569936599E-2; n = 1.
A further assay deals with ROCK1. The settings on record: read-out: apparent Kd; compound concentrations: 100 nM and 1000 nM (sheet 'Samples'), CATDS: 0.14218227493934099; n = 1.
The test system of another assay is ROCK2. The settings on record: read-out: apparent Kd; compound concentrations: 100 nM and 1000 nM (sheet 'Samples'), CATDS: 0.152164814838194; n = 1.
In another assay the test system is TP53RK. The settings on record: read-out: apparent Kd; compound concentrations: 100 nM and 1000 nM (sheet 'Samples'), CATDS: 4.1650793572711099E-2; n = 1.
The next assay deals with DDR1. The conditions noted are these: read-out: apparent Kd; compound concentrations: 100 nM and 1000 nM (sheet 'Samples'), CATDS: 0.140210166469808; n = 1.
A further assay concerns T1, DJA1.
T1 construct: gene DNAJA1
The conditions noted are these: read-out: apparent Kd; compound concentrations: 100 nM and 1000 nM (sheet 'Samples'), CATDS: 0.100265839502576; n = 1.

Another assay relates to FLT3. The conditions noted are these: read-out: apparent Kd; compound concentrations: 100 nM and 1000 nM (sheet 'Samples'), CATDS: 0.118432535218852; n = 1.
Another assay deals with PIK3C3. The settings on record: read-out: apparent Kd; compound concentrations: 100 nM and 1000 nM (sheet 'Samples'), CATDS: 0.105221440009215; n = 1.
For a further assay, the system named is PIK3CA. The conditions noted are these: read-out: apparent Kd; compound concentrations: 100 nM and 1000 nM (sheet 'Samples'), CATDS: 0.28704207187710601; n = 1.
The subject of the next assay is PIK3CG. The settings on record: read-out: apparent Kd; compound concentrations: 100 nM and 1000 nM (sheet 'Samples'), CATDS: 0.108238843984754; n = 1.
For a further assay, the system named is RET. The settings on record: read-out: apparent Kd; compound concentrations: 100 nM and 1000 nM (sheet 'Samples'), CATDS: 0.12612517113031699; n = 1.

Take `Cc1ccc2c(-c3ccnc(Nc4ccc(C(F)(F)F)cc4)n3)cnn2n1` [GW819776X]: the potency estimated from few doses with CDC42 was 1650 nM; with CDK7, 1750 nM; in the assay with ERCC2 it was 898 nM; with FER, 1180 nM; with GAK it was 1400 nM; in the assay with HSP90B1, 99.9 nM. In the assay with TNK2, the potency estimated from few doses is 1050 nM.

`N#Cc1cccc(C(=O)NC2CCN(c3ccnc(Nc4ccc(F)cc4)n3)C2)c1` (stereo not drawn) [GSK1379708A]: the potency estimated from few doses with CAMK2B is 395 nM; in the assay on CAMK2D, 364 nM; with CAMK2G, 631 nM; with MAPK14, 1100 nM; with MAPK1 it was 879 nM; with MTHFD1, 1500 nM. In addition, the potency estimated from few doses with STK16 was 1980 nM.

As for `CN(C)C(=O)O[C@H]1CN[C@H](C#Cc2cc3ncnc(Nc4ccc(OCc5cccc(F)c5)c(Cl)c4)c3s2)C1` [GSK182497A], the potency estimated from few doses in the assay with CAMKK2 was 2010 nM; in the assay on EGFR, 175 nM.

`NCCC(NC(=O)c1cc(Br)c(-c2ccnc3[nH]ccc23)s1)c1ccccc1.NCCC(NC(=O)c1cc(Br)c(-c2ccnc3[nH]ccc23)s1)c1ccccc1.O=C(O)C(F)(F)F.O=C(O)C(F)(F)F` (stereo not drawn) [GSK1307810A]: the potency estimated from few doses with CDC42BPA was 227 nM; in the assay on CDC42BPB it was 30.4 nM; in the assay with CDC42BPG (CATDS: 0.24390813090815999) it was 17.2 nM; in the assay on LATS1 it was 1110 nM; with PKN1, 988 nM; in the assay on PKN2 it was 1410 nM. In addition, the potency estimated from few doses was 60.2 nM in the assay on PRKACA; 153 nM in the assay on PRKACB; 2070 nM in the assay on PRKCA; 1330 nM with PRKCD; 245 nM in the assay on PRKG1; 360 nM in the assay with PRKX. Moreover, the values for the potency estimated from few doses with ROCK1, in the assay on ROCK2 and in the assay with TP53RK were 41.6 nM, 36.7 nM and 2050 nM, respectively.

Turning to `CN1CCN(CCCNc2nc3ccc(Oc4ccc(NC(=O)Nc5cc(C(F)(F)F)ccc5F)cc4)cc3[nH]2)CC1.Cl` [GW700494A], the potency estimated from few doses was 1130 nM in the assay with CDC42BPG (CATDS: 0.120544348793502); 826 nM with DDR1; 1780 nM in the assay on DJA1; 1170 nM with FLT3; 1560 nM in the assay with PIK3C3; 263 nM in the assay with PIK3CA. In addition, the potency estimated from few doses was 1450 nM in the assay on PIK3CG and 1020 nM with RET.
